Measured values as given in PubChem BioAssay (Tox21).
Where “and” joins values, the source holds several entries; their conditions need not be identical. Equal values may be shown once. Records with an inconclusive call do not appear. More than one record can exist for a structure, and the calls need not agree. Calls of active or inactive are those of the source. Unless noted, calls follow the shape of the dose curve; as a rule, active = well fitted curve in the direction sought with a large enough effect in the repeat runs; inconclusive = weak or mixed curves; inactive = no such curve, though single readings can be large; an effect the other way counts as inactive or inconclusive.

How the values were obtained:
[1] = qHTS assay to identify small molecule antagonists of the glucocorticoid receptor (GR) signaling pathway - cell viability counter screen (AID 720693); also: nearly all actives have a fitted effect of over 55% in size
[2] = qHTS assay for identifying genotoxic compounds that show differential cytotoxicity against isogenic chicken DT40 cell lines with known DNA damage response pathways - Rad54/Ku70 mutant cell line (AID 743015); also: nearly all actives have a fitted effect of over 60% in size; also: potency is read from the fitted curve at half-maximal effect
[3] = qHTS assay to identify small molecule antagonists of the androgen receptor (AR) signaling pathway - cell viability counter screen (AID 743033; also: nearly all actives have a fitted effect of over 45% in size; also: potency is read from the fitted curve at half-maximal effect)
[4] = qHTS assay to identify small molecule antagonists of the androgen receptor (AR) signaling pathway using the MDA cell line - cell viability counter screen (AID 743041; also: nearly all actives have a fitted effect of over 45% in size)
In short: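 Viability counter screen run alongside the AR antagonist reporter: cells seeded 5 h before compound, R1881 added, 16 h incubation at 37C without CO2, fluorescent CellTiter-Fluor signal quantified.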

[5] = qHTS assay to identify small molecule antagonists of the thyroid receptor (TR) signaling pathway (AID 743065); also: nearly all actives have a fitted effect of over 55% in size; also: potency is read from the fitted curve at half-maximal effect
In short: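 GH3.TRE-Luc rat pituitary cells carrying two TR response elements driving luciferase were plated for 4 h, given compound plus 1 nM T3 (final), and incubated 23.5 h at 37 C. ONE-Glo luminescence measured reporter inhibition; CellTiter-Fluor fluorescence tracked cytotoxicity.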

[6] = tested on: thyroid hormone receptor (rat, GH3 cells); assay: qHTS assay to identify small molecule agonists of the thyroid receptor (TR) signaling pathway (AID 743066; calls by dose curve)
[7] = target: Estrogen receptor (Homo sapiens) (UniProt P03372); assay: qHTS assay to identify small molecule antagonists of the estrogen receptor alpha (ER-alpha) signaling pathway (AID 743069; active = well fitted curve in the direction sought with a large enough effect in the signal ratio in the repeat runs, not every such curve was filed as active; the % refers to the signal ratio)
In short: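 Estradiol-stimulated ER-alpha-UAS-bla HEK293 cells, 18 hr compound exposure at 37C. LiveBLAzer B/G substrate, 2 hr RT, fluorescence read.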

[8] = qHTS assay to identify small molecule antagonists of the estrogen receptor alpha (ER-alpha) signaling pathway - cell viability counter screen (AID 743074; calls by dose curve;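 also: HEK293 cells carrying ER-alpha-UAS-bla reporter stimulated with 17beta-estradiol; nearly all actives have a fitted effect of over 45% in size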)
[9] = target: Estrogen receptor (Homo sapiens) (UniProt P03372); assay: qHTS assay to identify small molecule agonists of the estrogen receptor alpha (ER-alpha) signaling pathway (AID 743075; calls by dose curve;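 also: HEK293 GripTite cells with ER-alpha and UAS-driven beta-lactamase reporter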; also: potency is read from the fitted curve at half-maximal effect)
[10] = target: Estrogen receptor (Homo sapiens) (UniProt P03372); assay: qHTS assay to identify small molecule agonists of the estrogen receptor alpha (ER-alpha) signaling pathway using the BG1 cell line (AID 743079); also: nearly all actives have a fitted effect of over 20% in size; also: potency is read from the fitted curve at half-maximal effect
[11] = qHTS assay to identify small molecule antagonists of the estrogen receptor alpha (ER-alpha) signaling pathway using the BG1 cell line (AID 743080; calls by dose curve;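 also: BG1 cells stimulated with 17beta-estradiol alongside compound; series mostly up to about 70 µM; nearly all actives have a fitted effect of over 25% in size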)
In short: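 Luminescence from a 4×ERE-luciferase reporter in BG1-Luc-4E2 cells served as read-out. Cells, pre-cultured 5 days in stripped-serum phenol-red-free medium, were exposed to compound with 17beta-estradiol co-stimulation for 21.5 h at 37 C.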

[12] = qHTS assay to identify small molecule antagonists of the estrogen receptor alpha (ER-alpha) signaling pathway using the BG1 cell line - cell viability counter screen (AID 743081);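 also: compound given together with 17beta-estradiol as the ER stimulus; series mostly up to about 70 µM; nearly all actives have a fitted effect of over 45% in size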
Aromatase (Homo sapiens) = Aromatase (Homo sapiens) (UniProt P11511); assay: qHTS assay to identify aromatase inhibitors (AID 743083); also: nearly all actives have a fitted effect of over 55% in size; also: potency is read from the fitted curve at half-maximal effect
[13] = qHTS assay for identifying genotoxic compounds that show differential cytotoxicity against isogenic chicken DT40 cell lines with known DNA damage response pathways - Rev3 mutant cell line (AID 743014); also: nearly all actives have a fitted effect of over 55% in size; also: potency is read from the fitted curve at half-maximal effect
[14] = qHTS assay to identify small molecule antagonists of the thyroid receptor (TR) signaling pathway - cell viability counter screen (AID 743064); also: nearly all actives have a fitted effect of over 50% in size; also: potency is read from the fitted curve at half-maximal effect
In short: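 Same-well viability check: GH3.TRE-Luc cells stimulated with 1 nM T3 alongside test compound for 23.5 h, followed by CellTiter-Fluor fluorescence.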

[15] = qHTS assay for identifying genotoxic compounds that show differential cytotoxicity against isogenic chicken DT40 cell lines with known DNA damage response pathways - wild type cell line (AID 743012); also: nearly all actives have a fitted effect of over 60% in size
In short: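 Wild-type DT40 cells (300/well) exposed to compounds for 40 hours at 37 C/5% CO2. Viability read by CellTiter-Glo luminescence after 30 min at room temperature.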

[16] = target: Androgen receptor (Homo sapiens) (UniProt P10275); assay: qHTS assay to identify small molecule antagonists of the androgen receptor (AR) signaling pathway (AID 743035; active = well fitted inhibition curve with a large enough effect in the signal ratio in the repeat runs, not every such curve was filed as active; the % refers to the signal ratio)
In short: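 HEK293 cells stably carrying UAS-beta-lactamase reporter, 2,000/well, given compounds plus R1881 agonist and incubated 16 h at 37C. LiveBLAzer B/G FRET substrate then added for 2 h at room temperature before fluorescence reading.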

[17] = target: Androgen receptor (Homo sapiens) (UniProt P10275); assay: qHTS assay to identify small molecule agonists of the androgen receptor (AR) signaling pathway (AID 743036; active = well fitted activation curve with a large enough effect in the signal ratio in the repeat runs, with a control signal flat, not every such curve was filed as active; the % refers to the signal ratio)
In short: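 Agonist activity was scored by beta-lactamase reporter fluorescence in stably transfected HEK293 cells exposed to compounds for 16 h at 37C and 5% CO2. Substrate loading took 2 h at room temperature.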

[18] = target: Androgen receptor (Homo sapiens) (UniProt P10275); assay: qHTS assay to identify small molecule agonists of the androgen receptor (AR) signaling pathway using the MDA cell line (AID 743040; also: nearly all actives have a fitted effect of over 20% in size; also: potency is read from the fitted curve at half-maximal effect)
In short: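 Luminescence from ONE-Glo, read after 30 min at room temperature, reflects MMTV-driven luciferase in MDA-kb2 cells (AR- and GR-responsive). Treatment lasted 16 h at 37C, 0% CO2.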

[19] = target: Androgen receptor (Homo sapiens) (UniProt P10275); assay: qHTS assay to identify small molecule antagonists of the androgen receptor (AR) signaling pathway using the MDA cell line (AID 743042; also: nearly all actives have a fitted effect of over 55% in size)
In short: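 MDA-kb2 cells (human breast carcinoma, stably carrying an MMTV-luciferase reporter responsive to AR and GR) were plated at 3,000 cells/well and preincubated 5 hr at 37C, then given compound plus R1881 agonist for 16 h. ONE-Glo luminescence was read.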

Measured: Potency

Androgen receptor (Homo sapiens), sequence (P10275 whole entry, looked up): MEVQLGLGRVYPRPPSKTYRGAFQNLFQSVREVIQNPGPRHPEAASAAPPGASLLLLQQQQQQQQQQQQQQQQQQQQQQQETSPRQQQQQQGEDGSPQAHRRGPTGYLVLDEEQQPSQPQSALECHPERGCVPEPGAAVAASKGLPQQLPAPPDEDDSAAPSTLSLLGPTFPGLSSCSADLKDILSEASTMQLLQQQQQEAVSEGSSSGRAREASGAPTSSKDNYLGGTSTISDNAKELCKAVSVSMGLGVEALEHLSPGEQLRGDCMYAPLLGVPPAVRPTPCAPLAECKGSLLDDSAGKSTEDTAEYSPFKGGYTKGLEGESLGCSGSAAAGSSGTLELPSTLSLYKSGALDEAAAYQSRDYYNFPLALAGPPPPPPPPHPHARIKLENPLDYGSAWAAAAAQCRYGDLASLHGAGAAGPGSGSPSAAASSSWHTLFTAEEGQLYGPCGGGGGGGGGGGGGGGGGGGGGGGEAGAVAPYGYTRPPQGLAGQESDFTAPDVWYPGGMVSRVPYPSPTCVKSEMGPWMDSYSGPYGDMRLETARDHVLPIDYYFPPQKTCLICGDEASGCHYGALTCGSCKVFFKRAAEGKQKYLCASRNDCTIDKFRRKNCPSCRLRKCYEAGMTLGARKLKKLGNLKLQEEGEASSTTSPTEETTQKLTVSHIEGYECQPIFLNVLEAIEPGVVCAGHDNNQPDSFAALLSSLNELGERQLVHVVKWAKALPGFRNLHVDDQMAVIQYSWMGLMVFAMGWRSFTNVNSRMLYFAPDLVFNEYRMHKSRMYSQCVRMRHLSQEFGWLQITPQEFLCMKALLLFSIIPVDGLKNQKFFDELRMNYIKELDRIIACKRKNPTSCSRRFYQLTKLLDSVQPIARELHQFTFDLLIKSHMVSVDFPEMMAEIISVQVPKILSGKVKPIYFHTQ
Aromatase (Homo sapiens), sequence (P11511 whole entry, looked up): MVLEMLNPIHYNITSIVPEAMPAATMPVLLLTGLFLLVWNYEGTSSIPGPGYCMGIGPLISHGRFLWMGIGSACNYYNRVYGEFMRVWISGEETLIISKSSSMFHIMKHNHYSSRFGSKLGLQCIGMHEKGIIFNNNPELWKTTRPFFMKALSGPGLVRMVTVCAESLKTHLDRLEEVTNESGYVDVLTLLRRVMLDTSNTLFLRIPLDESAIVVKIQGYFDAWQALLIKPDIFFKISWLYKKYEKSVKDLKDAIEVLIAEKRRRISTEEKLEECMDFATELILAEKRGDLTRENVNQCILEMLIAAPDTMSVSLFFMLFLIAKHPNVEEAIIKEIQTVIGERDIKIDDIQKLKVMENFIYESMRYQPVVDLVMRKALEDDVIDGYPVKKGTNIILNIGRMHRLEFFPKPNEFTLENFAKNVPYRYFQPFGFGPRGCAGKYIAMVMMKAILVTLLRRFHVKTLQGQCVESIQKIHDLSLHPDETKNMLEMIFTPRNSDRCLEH
Estrogen receptor (Homo sapiens), sequence (P03372 whole entry, looked up): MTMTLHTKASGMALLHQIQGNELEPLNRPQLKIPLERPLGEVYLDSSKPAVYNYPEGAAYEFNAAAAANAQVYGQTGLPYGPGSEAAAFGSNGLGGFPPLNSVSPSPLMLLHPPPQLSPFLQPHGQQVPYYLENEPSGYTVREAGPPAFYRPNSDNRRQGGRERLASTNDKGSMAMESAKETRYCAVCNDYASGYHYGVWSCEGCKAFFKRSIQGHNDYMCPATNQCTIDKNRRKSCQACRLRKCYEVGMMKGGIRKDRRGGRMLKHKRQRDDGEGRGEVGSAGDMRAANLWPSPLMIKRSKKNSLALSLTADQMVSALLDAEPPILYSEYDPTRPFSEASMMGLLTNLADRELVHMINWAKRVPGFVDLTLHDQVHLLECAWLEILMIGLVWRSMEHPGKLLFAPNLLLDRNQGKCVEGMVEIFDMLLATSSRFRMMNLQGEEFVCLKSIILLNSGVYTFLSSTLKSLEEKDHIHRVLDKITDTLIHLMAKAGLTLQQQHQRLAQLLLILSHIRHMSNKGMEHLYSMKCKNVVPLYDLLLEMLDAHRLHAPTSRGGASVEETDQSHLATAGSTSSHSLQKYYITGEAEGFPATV

O=C1OC(=O)C2CCCCC12 (stereo unspecified)
not listed: [13] | [14] | [15] | [16] | [17] | [18] | [19]
inactive: all other assays above

O=C(O)CCCl
not listed: [2] | [4] | [15] | [16] | [17] | [18] | [19]
inactive: all other assays above

CS(=O)(=O)O
not listed: [1] | [19]
inactive: all other assays above

CCN1CCC[C@H]1CNC(=O)c1c(O)c(Cl)cc(Cl)c1OC
not listed: [11] | [14] | [15] | [16] | [17] | [18] | [19]
inactive: all other assays above

CCCC(=O)O[C@]1(C(=O)CO)CC[C@H]2[C@@H]3CCC4=CC(=O)CC[C@]4(C)[C@H]3[C@@H](O)C[C@@]21C
inactive: [15] | [13] | [2] | [4] | [14] | [5] | [6] | [8] | [12] | Aromatase (Homo sapiens)

CCCCNC(=O)NCCCC
not listed: [5] | [6] | [13] | [15] | [17]
inactive: all other assays above

Cc1[nH]c(=O)c(C#N)cc1-c1ccc2nccn2c1
inactive: [1] | [2] | [3] | [5] | [6] | [8] | [12]

CCOC(=O)c1c(C)n(C)c2ccc(O)cc12
not listed: [7] | [9] | [10] | [11] | [13] | [15] | [16] | [17]
inactive: all other assays above

C[C@](N)(Cc1ccc(O)cc1)C(=O)O
inactive: [1] | [13] | [2] | [3] | [4] | [7] | [8] | [9] | [10] | [12] | Aromatase (Homo sapiens)

c1ccc([C@H]2CN3CCSC3=N2)cc1
active: [9] 0.0601 µM [fluorescent] | [10] 11.9 µM
inactive: [1] | [3] | [4] | [5] | [6] | [7] | [8] | [11] | [12] | Aromatase (Homo sapiens)

CN1CCN(c2cc3c(cc2F)c(=O)c(C(=O)O)cn3-c2ccc(F)cc2)CC1
active: [2] 29.8 µM | [18] 26.6 µM
inactive: [1] | [19] | [14] | [5] | [6] | [8] | [12] | Aromatase (Homo sapiens)

C=COCC1CCC(CO)CC1 (stereo unspecified)
inactive: [1] | [2] | [3] | [4] | [5] | [6] | [9] | [10] | [11] | [12] | Aromatase (Homo sapiens)

O=c1[nH]c(=O)n([C@H]2C[C@H](O)[C@@H](CO)O2)cc1I
active: [13] 1.8 µM | [2] 2.02 µM
inactive: [1] | [4] | [5] | [6] | [8] | [12] | Aromatase (Homo sapiens)

CCN(Cc1ccncc1)C(=O)C(CO)c1ccccc1 (stereo unspecified)
inactive: [1] | [13] | [2] | [3] | [4] | [5] | [6] | [8] | [12]
active: Aromatase (Homo sapiens) 29.8 µM

COC(=O)C1=C(C)NC(C)=C(C(=O)OC)C1c1ccccc1[N+](=O)[O-]
inactive and 49 µM (active): [3]
active: [5] 30.7 µM | Aromatase (Homo sapiens) 68.7 µM
inactive: [1] | [4] | [6] | [7] | [8] | [9] | [10] | [11] | [12]

O=C(CCCN1CCN(c2ccccn2)CC1)c1ccc(F)cc1
inactive: [1] | [3] | [4] | [14] | [5] | [6] | [8] | [12] | Aromatase (Homo sapiens)

OCCCC1CCCCC1
not listed: [13] | [15] | [16] | [17] | [18] | [19]
inactive: all other assays above

CN1CCC(=C2c3ccccc3CC(=O)c3sccc32)CC1
inactive: [1] | [3] | [4] | [6] | [7] | [8] | [9] | [10] | [11] | Aromatase (Homo sapiens)
active: [14] 15 µM | [5] 23.7 µM

CCCCCSCCCCC
active: [13] 61.1 µM
not listed: [2] | [15] | [16] | [17] | [18] | [19]
inactive: all other assays above

C=CCS(=O)(=O)O
not listed: [11] | [13] | [15] | [16] | [17] | [18] | [19]
inactive: all other assays above

CC(=O)Nc1c(I)cc(I)c(C(=O)O)c1I
not listed: [1] | [3] | [7] | [16] | [17] | [18] | [19]
inactive: all other assays above
